# MITF inh: MITF inhibition | TRPM1 promoter luciferase, luminescence, 24 h | hit rate 0.28% among 37,000 | inhibition, % (no concentration beside the values) | AID 2240; in the data active means inhibition above about 85%; inconclusive means no clear call, values can overlap the other calls; inactive means below about 68%;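 further: human melanocyte line stably carrying TRPM1 promoter luciferase reporter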
# Shh pathway inh: blocks Sonic Hedgehog signaling; AID 2313; hit rate 2.1% among 22,000; Shh-LIGHT2 Gli-luciferase reporter, 30 h; inhibition, % (concentration not given with the values);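 active means mean inhibition across valid replicates above about 65%, limit read from the data; inconclusive means mean under the limit, yet half or more replicates past it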;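 further: pathway switched on by Shh-conditioned medium diluted 1 in 25 in low serum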
# NOMO-1 viab: STK33 inhibitor candidate reducing NOMO-1 cell viability | NOMO-1 AML viability, CellTiter-Glo luminescence, 72 h | inhibition, % (no concentration beside the values) | hit rate 7.5% among 37,000 | AID 2330; in the data active means inhibition above about 80%; inconclusive means no clear call, values can overlap the other calls
# Numbers stand for hits; n = inactive; u = inconclusive; x = not tested or not shown. A selection: hits, their analogues and other compounds. The true share with any hit is near 7.8%.
SMILES,MITF inh,Shh pathway inh,NOMO-1 viab
CCOC(=O)c1cnc(SCC(=O)Nc2ccc(F)c(F)c2F)nc1N,n,x,n
Cc1ccc(S(=O)(=O)c2ccc(-c3ccccc3)cc2)cc1,n,x,n
C[C@H](CO)N1C[C@H](C)[C@H](CN(C)Cc2ccc(Cl)c(Cl)c2)Oc2c(NC(=O)Nc3ccccc3)cccc2C1=O,n,n,n
C[C@@H]1CN([C@H](C)CO)C(=O)Cc2cc(N(C)C)ccc2O[C@H]1CN(C)Cc1ccc(Oc2ccccc2)cc1,n,n,109.6
Cc1ccc(NC(=O)CC2Sc3ccc(C(F)(F)F)cc3NC2=O)c([N+](=O)[O-])c1 (configuration not stated),n,x,n
Cc1ccc(S(=O)(=O)Nc2ccc3c(c2)C(=O)N([C@H](C)CO)C[C@@H](C)[C@H](CN(C)Cc2ccc(-c4ccccc4)cc2)O3)cc1,n,n,111
Cc1nc2sccn2c(=O)c1CCN1CCC(=C(c2ccccc2)c2ccc(F)cc2)CC1,n,71,n
COC(=O)c1oc2c(c1C)-c1nc3ccccc3nc1C(C)(C)C2,n,x,n
C[C@H]1CN([C@@H](C)CO)C(=O)c2cc(N(C)C)ccc2O[C@H]1CN(C)S(=O)(=O)c1cccs1,n,n,n
C[C@@H]1CN([C@@H](C)CO)C(=O)Cc2cc(NC(=O)C3CC3)ccc2O[C@@H]1CN(C)Cc1ccc(C(=O)Nc2ccccc2N)cc1,n,x,82
COc1ccc(NC(=O)Nc2ccc3c(c2)C(=O)N([C@@H](C)CO)C[C@@H](C)[C@H](CN(C)Cc2ccc(C(F)(F)F)cc2)O3)cc1,n,x,n
C[C@@H]1CN([C@H](C)CO)C(=O)Cc2cc(NS(=O)(=O)c3ccccc3)ccc2O[C@H]1CN(C)Cc1ccc(-c2ccccc2)cc1,n,n,u
CCOc1cc(/C=C2/SC(=N)N(c3nccs3)C2=O)ccc1OCCN1CCOCC1,n,n,112
C[C@H]1CN([C@@H](C)CO)C(=O)c2cc(NC(=O)Nc3cccc4ccccc34)ccc2O[C@@H]1CN(C)Cc1ccc(Oc2ccccc2)cc1,n,n,121
C[C@@H]1CN([C@H](C)CO)C(=O)c2cccc(NC(=O)Nc3ccc(C(F)(F)F)cc3)c2O[C@@H]1CN(C)Cc1ccc(Oc2ccccc2)cc1,n,n,107
O=C(CSc1nnc(-c2ccccc2)o1)N1c2ccccc2CCc2ccccc21,n,n,n
C[C@H]1CN([C@@H](C)CO)C(=O)c2cccc(NS(=O)(=O)c3ccccc3)c2O[C@@H]1CN(C)Cc1ccc(Cl)c(Cl)c1,n,n,n
C[C@@H]1CN([C@H](C)CO)C(=O)Cc2cc(NC(=O)C3CC3)ccc2O[C@H]1CN(C)Cc1ccc(C(=O)Nc2ccccc2N)cc1,n,x,n
COc1ccc(-c2nnc3c4ccccc4c(C)nn23)cc1S(=O)(=O)NCC1CCCO1 (configuration not stated),n,x,n
Nc1nc(SCC(=O)N2CCC(c3noc4ccc(F)cc34)CC2)n[nH]1,n,x,n
COc1ccccc1NC(=O)Cn1cnc2sc(-c3ccccc3)cc2c1=O,n,x,n
Cc1oc(C(=O)O)cc1COc1ccc2c3c(c(=O)oc2c1)CCCC3,n,n,n
COc1ccccc1NC(=O)C1=C(C)NC(=S)NC1c1ccccc1OCC(=O)O (configuration not stated),n,x,n
COc1ccc(NC(=O)Nc2cccc3c2O[C@@H](CN(C)Cc2ccc(C(F)(F)F)cc2)[C@H](C)CN([C@H](C)CO)C3=O)cc1,n,n,84
O=C(CSc1n[nH]c(-c2ccco2)n1)N1c2ccccc2Sc2ccccc21,n,x,n
SMILES,MITF inh,Shh pathway inh,NOMO-1 viab
C[C@@H]1CN([C@H](C)CO)C(=O)Cc2cc(NS(=O)(=O)c3ccc(F)cc3)ccc2O[C@H]1CN(C)Cc1ccc(-c2ccccc2)cc1,n,n,89
C[C@@H]1CN([C@@H](C)CO)C(=O)c2cccc(NC(=O)Nc3ccc(C(F)(F)F)cc3)c2O[C@H]1CN(C)C(=O)NC1CCCCC1,n,n,n
C[C@H]1CN([C@@H](C)CO)C(=O)Cc2cc(NC(=O)Nc3ccc(C(F)(F)F)cc3)ccc2O[C@H]1CN(C)S(=O)(=O)c1ccc(Cl)cc1,n,u,114.9
CCOC(=O)c1ccccc1NC(=O)c1ccccc1N(C)S(C)(=O)=O,n,x,n
Cc1ccc(S(=O)(=O)N(C)C[C@@H]2Oc3c(NC(=O)NC4CCCCC4)cccc3C(=O)N([C@@H](C)CO)C[C@@H]2C)cc1,n,100.4,n
C[C@@H]1CN([C@@H](C)CO)C(=O)Cc2cc(NC(=O)Nc3ccc4c(c3)OCO4)ccc2O[C@@H]1CN(C)Cc1ccc(C(=O)Nc2ccccc2N)cc1,n,x,101
C[C@H]1CN([C@@H](C)CO)C(=O)c2cc(N(C)C)ccc2O[C@H]1CN(C)Cc1ccc(C(F)(F)F)cc1,n,n,n
C[C@H](CO)N1C[C@H](C)[C@@H](CN(C)S(=O)(=O)c2ccc(F)cc2)Oc2c(NC(=O)Nc3cccc4ccccc34)cccc2C1=O,n,n,n
COc1ccc(S(=O)(=O)N(C)C[C@H]2Oc3ccc(NS(=O)(=O)c4ccc(F)cc4)cc3C(=O)N([C@@H](C)CO)C[C@H]2C)cc1,n,n,n
O=[N+]([O-])c1ccc(S(=O)(=O)CC(CN2CCOCC2)N2CCOCC2)cc1 (configuration not stated),n,x,102
COc1ccc(NC(=O)Nc2cccc3c2O[C@H](CN(C)S(=O)(=O)c2cccs2)[C@H](C)CN([C@H](C)CO)C3=O)cc1,n,n,n
C[C@@H]1CN([C@H](C)CO)C(=O)c2cc(NC(=O)c3ccncc3)ccc2O[C@H]1CN(C)Cc1ccc(-c2ccccc2)cc1,n,89,93
Cc1noc(C)c1S(=O)(=O)N(C)C[C@@H]1Oc2ccc(NC(=O)Nc3cccc4ccccc34)cc2CC(=O)N([C@H](C)CO)C[C@H]1C,n,n,n
C[C@@H]1O[C@@H](Oc2cc(O)c3c(=O)c(-c4ccc(O)cc4)coc3c2)[C@H](O)[C@H](O)[C@H]1O,n,n,n
Cc1ccc(S(=O)(=O)Nc2ccc3c(c2)CC(=O)N([C@@H](C)CO)C[C@H](C)[C@H](CN(C)S(=O)(=O)c2cccs2)O3)cc1,n,n,n
C[C@@H]1CN([C@H](C)CO)C(=O)c2cccc(NC(=O)c3cnccn3)c2O[C@@H]1CN(C)CC1CCCCC1,n,n,n
C[C@@H]1CN([C@@H](C)CO)C(=O)c2cc(NS(=O)(=O)c3ccccc3)ccc2O[C@H]1CN(C)Cc1ccc(-c2ccccc2)cc1,n,x,n
Cc1ccc(C(C)C)c(OC(=O)CS(=O)c2ccc(C(F)(F)F)cc2[N+](=O)[O-])c1 (configuration not stated),n,x,129.6
COc1c(-c2coc3cc4c(cc3c2=O)CC(O)C(C)(C)O4)ccc2c1C=CC(C)(C)O2 (configuration not stated),99.1,90.8,101.5
C[C@H]1CN([C@@H](C)CO)C(=O)Cc2cc(NS(=O)(=O)c3ccccc3)ccc2O[C@H]1CN(C)Cc1ccc(-c2ccccc2)cc1,n,n,n
C[C@H]1CN([C@@H](C)CO)C(=O)Cc2cc(NC(=O)CCCN(C)C)ccc2O[C@H]1CN(C)Cc1ccc(Oc2ccccc2)cc1,n,n,n
C[C@H](CO)N1C[C@H](C)[C@H](CN(C)Cc2ccc(-c3ccccc3)cc2)Oc2ccc(NC(=O)Nc3ccc4c(c3)OCO4)cc2CC1=O,n,x,n
C[C@@H]1CN([C@@H](C)CO)C(=O)Cc2cc(NC(=O)Nc3ccc(C(F)(F)F)cc3)ccc2O[C@@H]1CN(C)S(=O)(=O)c1ccc(Cl)cc1,n,n,103.9
